Measurements as given in ChEMBL document CHEMBL4513216, “Probing the Open Global Health Chemical Diversity Library for Multistage-Active Starting Points for Next-Generation Antimalarials” (ACS Infect Dis, 2020).
Among all 69,000 compounds or so, about 8,600 (12%) showed an effect of 50% or more. For the sample, strong results were picked, then their nearest neighbours and some compounds at random.

The molecules below were run on Plasmodium berghei (assay: Screen against P. berghei liver stage (PbLuc), transformed with Luciferase, at 10uM). Conditions: tested at 10 uM.
Assay type: functional, HepG2

SMILES | INHIBITION [%]
CCc1nc(CN2CCCC2c2c(C)nn(C)c2OC)no1 (stereo unspecified) | 33.8
CCC(C)NC(=O)c1cccc(CNC(=O)CC(F)(F)F)c1 (stereo unspecified) | -76.9
CN(Cc1ccncn1)C(=O)C1(Oc2ccc(Cl)cc2)CCNCC1 | 53.3
Cc1cc(F)ccc1-n1cc(O)c(C(=O)NCC[S+](C)[O-])n1 (stereo unspecified) | 36.2
Cc1ccc(NC(=O)c2ccc(N3CCCCC3)nn2)c(Cl)c1 | 11.3
CC(C)n1nnnc1-c1ccc(NC(=O)C(C)(C)C#N)cc1F | 6.09
COc1ccc(OC)c([C@@H]2N[C@H](c3nccs3)Cc3ccsc32)c1 | 43.4
CC(C(=O)N(C)C)N1CCc2onc(-c3cccc(F)c3)c2C1 (stereo unspecified) | 40.9
OCC1CCCN1c1cc(NCc2ccccn2)ncn1 (stereo unspecified) | -41.6
CCN1CCC(NC(=O)CN2CCc3c(nc(C4CC4)n3C)C2)CC1 | 24.8
CNC(=O)Cc1ccc(NC(=O)NCC(C)c2ncc(C)s2)cc1 (stereo unspecified) | 14.8
O=C(CCc1cc(O)no1)N1CCCC(OCc2cccnc2)C1 (stereo unspecified) | 23.6
CC(C)NC(=O)CCNC(=O)c1cnc(Cc2ccc(F)cc2)s1 | 10.6
COc1cc2c(cc1CN1CCCCC1CN1CCOCC1)CCC2 (stereo unspecified) | 13.9
CSCc1cc(C(=O)NC2(C#N)CC2)ccc1F | 32.3
O=C(O)c1cnc(N2CC[C@H](N3CCOCC3)[C@H](CCCO)C2)c(Cl)c1 | 14
COc1ccc(-n2ccc(C(=O)NCCN3CCCC(C)C3)n2)cc1 (stereo unspecified) | 62.1
COCc1nc2cc(NCc3nc(C)cs3)ccc2o1 | -17.6
Cn1cc(CCC(=O)N2CCCC(n3cncn3)C2)cn1 (stereo unspecified) | 19.4
COCC1N(C(=O)Nc2ccccc2)C2CCC1(O)CC2 (stereo unspecified) | 8.61
CCN(C)c1ncnc2c1CCN(C(=O)c1ccccn1)CC2 | -54.5
CC(C)Oc1ccc(NCc2ccc([S+](C)[O-])cc2)c(F)c1 (stereo unspecified) | 93.1

SMILES | INHIBITION [%]
CS(=O)(=O)CCN1CCc2c(ncn2C2CC2)C1 | -2.43
CN(Cc1ccc(-n2cccn2)cc1)c1cc(N)nc(N)n1 | 82.2
CN(C)CCN(Cc1ccc(C(F)(F)F)cc1)C(=O)c1cc[nH]n1 | 63.3
Cn1cc(CN2CCc3ccc(=O)n(CC4CC4)c3CC2)cn1 | 89.1
COCC1CN(C(=O)Cc2cccs2)Cc2c1cnn2C (stereo unspecified) | 66
CNC(=O)C1(C)CCCN1Cc1cnn(C)c1C (stereo unspecified) | 37.8
CC(=O)N1CC[C@@H]2O[C@H](C(=O)Nc3nc(C)cs3)C[C@@H]21 | -24.1
Cc1cc(CN2CC[C@H]3C[C@H](C(=O)Nc4cccnc4C)O[C@@H]3C2)no1 | 48.6
CCNc1cc2c(nn1)CCN(C(=O)Cc1ccc(C)s1)C2 | 37.4
Cc1nc(-c2ccc(S(=O)(=O)N3CCOCC3)cc2)co1 | 14.8
CCN(CC)C(=O)c1nc2c(s1)CCN(Cc1cccc(OC)c1)CC2 | 66.8
Cc1noc(-c2ccc(N3CCN(Cc4nccn4C)CC3)nc2)n1 | 9
COCCCNC(=O)c1c(C)noc1C(C)C | -33.7
CN(C)c1nc(NCCc2ccnn2C)ncc1F | 42.3
COCCN1CC[C@@H]2OC[C@H](C(=O)NCc3cccs3)C[C@@H]2C1 | 41.5
O=C1CSC(c2ccncc2)c2c(n(C3CCOCC3)[nH]c2=O)N1 (stereo unspecified) | 52.1
COCCOCCNC(=O)c1ccc(N2CCC(C)=N2)cc1 | 50.1
CN(Cc1ncc(C(C)(C)C)o1)CC1CCCN1c1cccnn1 (stereo unspecified) | 86.6
COc1cc(-c2cnnc(NCCSC)n2)cc(OC)c1OC | 52.2
O=C(NCCn1nc(-n2cncn2)ccc1=O)c1ccsc1 | 6.12
CC(C)c1nccn1C1CCCN(C(=O)c2ccnc(N(C)C)c2)C1 (stereo unspecified) | 42.9
COc1ccc(COCC(O)CNC(=O)c2cc(C)no2)cc1 (stereo unspecified) | 5.03

SMILES | INHIBITION [%]
Cc1nnc(N2CC[C@H]3C[C@H](C(=O)N4CCOCC4)O[C@H]3C2)s1 | 50
Cc1noc(C)c1CN1C[C@H](OCC2CCN(C)CC2)[C@H]2COC[C@H]21 | -12.2
Cc1nc(NCc2ccc(F)cc2)cc(C2CCCN2)n1 (stereo unspecified) | 41.5
Cc1ccc(CN2CCC3(CCCN(S(C)(=O)=O)C3)C2)o1 (stereo unspecified) | 24.9
CCS(=O)(=O)N1C[C@@H](c2ccccc2)[C@@]2(CCNC2=O)C1 | 48.4
CCN(CC)c1ncccc1CNCc1cc2ccccc2s1 | 5.91
CSc1ccccc1-n1ccnc1-c1cn(C2CCNCC2)nn1 | 3.96
CC(=O)N1CCN(C(=O)NCc2ccc(Cl)s2)CC1 | 42
Cc1nc(C)c(C(=O)Nc2ccc(-c3nnc(N(C)C)o3)cc2)o1 | 6.02
O=C(Nc1nc[nH]n1)c1cc(-c2ccc(F)cc2)n[nH]1 | 16
Cc1cccc(CN2C(=O)CO[C@@H]3CN(Cc4nccn4C)C[C@H]32)c1 | 36.1
Cc1n[nH]c(C)c1CCNC(=O)C1CCCN(CC(N)=O)C1 (stereo unspecified) | 74.4
Cn1ccnc1CN1CCCN(C(=O)c2ccc(Cl)o2)CC1 | 29.1
O=C1N(Cc2cccc(Cl)c2)CCC12CCCNC2 (stereo unspecified) | -15.9
O=C(c1ccccc1C1CCNC1)N1CCC(N2CCC(O)CC2)CC1 (stereo unspecified) | 11.5
CN(C)C(=O)CO[C@H]1CN(Cc2ccc3c(c2)OCO3)[C@@H]2COC[C@H]12 | 47.4
CNc1cncc(C2CCCN2C(=O)CCn2ccnc2C(C)C)n1 (stereo unspecified) | 21.685
CC1CCc2n[nH]c(C(=O)NCCCc3ccccn3)c2C1 (stereo unspecified) | -41.8
COc1ccc2ccccc2c1CNCC1CCS(=O)(=O)C1 (stereo unspecified) | 46.4
CC(C)CC(NCc1ccsc1)c1ccccn1 (stereo unspecified) | 44.6
O=C1CCNc2cc3c(cc2CN1CC1CC1)OCO3 | 13.1
CN(Cc1ccncc1)C1COC2(CCN(Cc3ccccn3)CC2)C1 (stereo unspecified) | 52

SMILES | INHIBITION [%]
CC(c1ccccc1)N(C)C(=O)Cn1cc(NC(=O)C(C)(C)C)cn1 (stereo unspecified) | -41.1
Cc1nnc2n1CCN(C(C(=O)NC(C)C)c1ccccc1)C2 (stereo unspecified) | 15.2
COc1ccc(CNC2CCCc3nc(N(C)C)ncc32)c(OC)c1 (stereo unspecified) | 16.7
O=S(=O)(N1CCN(CC2CC2)CC1)N1CCCC1c1ccco1 (stereo unspecified) | 31.9
c1ccc(CN2CCC3(CC2)CC(Oc2cccnc2)C3)nc1 | 31.2
COc1ccc(CC2CCCN2CCCC#N)cc1 (stereo unspecified) | 35.9
CN(C)C(=O)c1cccn1-c1ccc2c(c1)OCCO2 | 9.16
CN1CCC(N(Cc2ccco2)S(=O)(=O)c2cc(Br)ccc2Br)CC1 | 69.8
Cc1nn(C)c(N2CCOCC2)c1CNC1COc2ccccc2C1 (stereo unspecified) | 5.03
CC(=O)N1CCO[C@@H]2CN(C(=O)c3ccccc3)CC[C@@H]2C1 | 12.1
CN(Cc1nnc(-c2ccco2)o1)C(C(N)=O)c1cccc(F)c1 (stereo unspecified) | 61.5
CC(NC(=O)c1nc(=O)[nH][nH]1)c1ccc(OCC2CC2)c(F)c1 (stereo unspecified) | 5.53
CN(C)c1ncc2c(n1)N(C)CCN(CC1CC1)C2=O | 21.9
FC(F)(F)c1n[nH]c2c1CN(CCc1ccccn1)CC2 | 50
O=C(c1nc(COc2ccc3c(c2)OCO3)no1)N1CCCC1 | 13.4
CCOc1ccc(CN(C)C2CCN(c3cc(C)nn3C)C2=O)cc1 (stereo unspecified) | 24.7
Cc1cc(-c2ccccc2C(=O)O)nc(C2CCCN(C(C)C)C2)n1 (stereo unspecified) | 13
CCn1cc(CN2CCCN(C(=O)CCc3nccs3)CC2)cn1 | 1.78
CC(C)(CNC1CCCN(Cc2ccccn2)C1)CN1CCOCC1 (stereo unspecified) | 33
COc1ccc(C(C)n2ccnc2-c2cc3n(n2)CCCNC3)cc1F (stereo unspecified) | -2.34
O=C(c1cnc(Nc2ccccc2)nc1)N1CCS(=O)(=O)CC1 | 27.4
COCc1nc2cc(NCc3ccncc3)ccc2o1 | 18.5

SMILES | INHIBITION [%]
Cn1nccc1CCC(=O)N1CCCC(c2cnccn2)C1 (stereo unspecified) | 25.6
Cc1cccc(CN2C[C@@H]3COC[C@]3(CNC(=O)c3ccccc3)C2)n1 | 38.3
CCOCC(=O)N1CCC2(CC1)CN(Cc1cccnc1)C(=O)CO2 | -47.9
COc1ccc(C(N)=O)cc1NCc1noc(-c2ccsc2)n1 | 9.06
CS(=O)(=O)c1cc(Cl)cnc1C1CCN(C(=O)C2CC2)CC1 | 15.49
O=C(O)c1ccn(-c2ccccc2NS(=O)(=O)c2cccc(Cl)c2F)n1 | 32.9
Cn1cnc2c1C(COCc1ccccc1)N(Cc1cccnc1)CC2 (stereo unspecified) | 8.85
CSc1ccc(NCc2csc(CS(C)(=O)=O)n2)cc1F | 17
O=C(c1ccccc1)N1CCOC2CNCC[C@H]21 (stereo partly specified) | 28.5
CC(C)n1c(=O)c2ccccc2n(CCCN(C)C)c1=O | 28.7
CN(C)c1cc(C(F)(F)F)cc(-c2ccc(C(=O)O)cc2)n1 | 26.9
Cc1nc(C2CCCN2C(=O)COc2ccccc2)ncc1C(N)=O (stereo unspecified) | 52
Cc1nc(C)n(C2CCCN(C(=O)c3ccc(CN(C)C)cc3)C2)n1 (stereo unspecified) | 5.45
Cc1cccc(C2(CNC(=O)CCNS(C)(=O)=O)CCCC2)c1 | 67.5
NC(=O)c1cn[nH]c1C1CCCN1C(=O)COc1ccccc1 (stereo unspecified) | 52.7
Cc1cnc(-c2nc(C3CCN(Cc4ccccc4C)CC3)no2)cn1 | 19.36
Cn1cc(CN2CCC3(CCCCN3S(C)(=O)=O)CC2)cn1 | 27.6
O=C(Nc1ccc(N2CCCCC2)nc1)N1CCc2sccc2C1 | -10.8
